The panel holds about 83,000 compounds, 20% with a hit somewhere; the sample as a whole holds those more often.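 Single-dose data. Exposure time 48 hours. Values below 10 considered active.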 Unmarked numbers belong to inactive results. The source made the active and inactive calls.

Test systems include SR leukemia; RPMI-8226 leukemia; OVCAR-8 ovarian; OVCAR-5 ovarian; OVCAR-4 ovarian; SK-OV-3 ovarian; IGROV1 ovarian; OVCAR-3 ovarian; HS 578T breast; NCI/ADR-RES ovarian; T-47D breast; BT-549 breast; MDA-MB-435 melanoma; SW-620 colon; MCF7 breast; HCT-116 colon; HCC-2998 colon; KM12 colon.
Test in all cases: NCI-60 one-dose screen, 48 h (100 = growth as untreated, 0 = no growth, -100 = all killed)
Common to all, as to conditions: 10 µM unless noted

Consider `C/C(=N\Nc1cc(C)c2cc(C)ccc2n1)c1ccccn1`, for which the growth with SR leukemia was 0.29% (active); with RPMI-8226 leukemia, -33.4% (active); in the assay on OVCAR-8 ovarian, -60% (active); in the assay with OVCAR-5 ovarian, -33.3% (active); in the assay on OVCAR-4 ovarian, -83.1% (active); in the assay with SK-OV-3 ovarian, 25.4%. Besides, the growth in the assay with IGROV1 ovarian was -35.9% (active); in the assay with OVCAR-3 ovarian, -40.6% (active); in the assay on HS 578T breast, 45.9%; with NCI/ADR-RES ovarian, 1.12% (active); with T-47D breast it was -50.4% (active); in the assay on BT-549 breast it was 21.2%. Further, the growth with MDA-MB-435 melanoma is -89.4% (active); in the assay on SW-620 colon, -81.3% (active); in the assay with MCF7 breast it was -76.1% (active); in the assay on HCT-116 colon, -72.6% (active); in the assay on HCC-2998 colon, -25.9% (active); in the assay on KM12 colon it was -46.9% (active).
Consider `Cc1ccc(-c2nc3ccc(Cl)cc3c(=O)n2N2C(=O)CSC2c2ccccc2Cl)cc1` (centres undefined), for which the growth in the assay with SR leukemia is 80.8%; in the assay with RPMI-8226 leukemia it was 80.1%; in the assay on OVCAR-8 ovarian it was 27.3%; in the assay on OVCAR-5 ovarian it was 82.7%; in the assay with OVCAR-4 ovarian, 14.4%; with SK-OV-3 ovarian, 36.2%. Further, the growth was 57.5% in the assay with IGROV1 ovarian; 58.6% with OVCAR-3 ovarian; 56.6% with HS 578T breast; 70.6% in the assay on NCI/ADR-RES ovarian; 75.8% in the assay on T-47D breast; 100% with BT-549 breast. The growth in the assay on MDA-MB-435 melanoma was 66.9%; in the assay with SW-620 colon it was 77.8%; in the assay with MCF7 breast, 94.1%; with HCT-116 colon, 53.1%; in the assay on HCC-2998 colon, 93.4%; in the assay on KM12 colon it was 82.3%.
Consider `COc1cccc(-c2nn(-c3ccccc3)cc2-c2ccnc(NCCCO)c2)c1`, for which the growth in the assay on SR leukemia was 5.71% (active); in the assay with RPMI-8226 leukemia, 28.3%; in the assay on OVCAR-8 ovarian, 46%; in the assay on OVCAR-5 ovarian, 92%; in the assay on OVCAR-4 ovarian it was 55.1%; in the assay on SK-OV-3 ovarian, 45%. Also, the growth is 58.8% with IGROV1 ovarian; 25.9% with OVCAR-3 ovarian; 35.7% in the assay on HS 578T breast; 7.32% (active) in the assay on NCI/ADR-RES ovarian; 26.7% in the assay on T-47D breast; 55.2% in the assay on BT-549 breast. The growth with MDA-MB-435 melanoma is -15.5% (active); in the assay on SW-620 colon it was 21.3%; in the assay with MCF7 breast, 29.5%; in the assay on HCT-116 colon, 22.9%; in the assay on HCC-2998 colon, 65.5%; in the assay with KM12 colon, 34.1%.
As to `O=C1C(=O)N(CCCCn2cc(-c3ccccc3)nn2)c2ccccc21`, the growth in the assay with SR leukemia was 108%; in the assay on RPMI-8226 leukemia it was 95.6%; with OVCAR-8 ovarian it was 103%; with OVCAR-5 ovarian it was 102%; with OVCAR-4 ovarian, 106%; with SK-OV-3 ovarian it was 111%. In addition, the growth is 101% in the assay with IGROV1 ovarian; 111% in the assay with OVCAR-3 ovarian; 99.1% in the assay on HS 578T breast; 104% in the assay on NCI/ADR-RES ovarian; 93.4% in the assay with T-47D breast; 96.7% in the assay on BT-549 breast. In addition, the growth was 108% in the assay on MDA-MB-435 melanoma; 104% in the assay with SW-620 colon; 94.9% in the assay with MCF7 breast; 101% in the assay with HCT-116 colon; 117% in the assay with HCC-2998 colon; 104% in the assay on KM12 colon.
`C[C@@H](Oc1ccc(C(=O)NS(=O)(=O)C(C)(C)C)cc1C(F)(F)F)c1ccc(Oc2ccccc2)cn1`: the growth in the assay on SR leukemia was 29.7%; in the assay with RPMI-8226 leukemia it was 71.5%; in the assay with OVCAR-8 ovarian, 41.2%; in the assay with OVCAR-5 ovarian, 86.5%; in the assay on OVCAR-4 ovarian, 67.2%; in the assay with SK-OV-3 ovarian, 69.6%. Moreover, the growth is 37.4% in the assay on IGROV1 ovarian; 8.19% (active) in the assay with OVCAR-3 ovarian; 4.34% (active) with HS 578T breast; 66.4% in the assay with NCI/ADR-RES ovarian; 39% in the assay with T-47D breast; 27.6% in the assay with BT-549 breast. The growth with MDA-MB-435 melanoma was -50.1% (active); in the assay on SW-620 colon it was 23.3%; with MCF7 breast, 15%; in the assay with HCT-116 colon, 25.5%; in the assay on HCC-2998 colon, 61.1%; in the assay with KM12 colon it was 28.3%.
Take `COc1ccc(NC(=S)N/N=C/c2ccccc2SSCCC(=O)OC[C@H]2O[C@H](O)[C@H](O)[C@@H](O)[C@@H]2O)cc1`: the growth in the assay on SR leukemia was 49.6%; in the assay with RPMI-8226 leukemia it was 91.7%; in the assay with OVCAR-8 ovarian, 68.3%; in the assay with OVCAR-5 ovarian it was 100%; in the assay on OVCAR-4 ovarian it was 80.4%; in the assay with SK-OV-3 ovarian it was 73.5%. Further, the growth in the assay on IGROV1 ovarian was 56.8%; with OVCAR-3 ovarian, 91.3%; in the assay with HS 578T breast it was 91.6%; in the assay with NCI/ADR-RES ovarian, 59.7%; in the assay on T-47D breast, 66%; with BT-549 breast, 68.9%. Further, the growth in the assay with MDA-MB-435 melanoma is 52.8%; in the assay with SW-620 colon it was 93.5%; in the assay on MCF7 breast it was 44.7%; in the assay on HCT-116 colon, 72.9%; in the assay on HCC-2998 colon it was 94.2%; with KM12 colon, 63.3%.
With `O=C(NC(Cc1cn(Cc2ccccc2)cn1)C(=O)O)OCC1c2ccccc2-c2ccccc21` (centres undefined), the growth in the assay on SR leukemia is 85.1%; in the assay with RPMI-8226 leukemia, 114%; in the assay with OVCAR-8 ovarian, 103%; with OVCAR-5 ovarian it was 105%; in the assay with OVCAR-4 ovarian, 106%; in the assay on SK-OV-3 ovarian it was 109%. Moreover, the growth was 105% in the assay on IGROV1 ovarian; 105% in the assay on OVCAR-3 ovarian; 98% with HS 578T breast; 104% with NCI/ADR-RES ovarian; 112% in the assay with T-47D breast; 97.2% with BT-549 breast. Further, the growth in the assay on MDA-MB-435 melanoma was 113%; in the assay on SW-620 colon, 104%; with MCF7 breast, 104%; with HCT-116 colon, 90.8%; in the assay with HCC-2998 colon it was 113%; in the assay with KM12 colon, 101%.
For the molecule `Cc1c(C)c2c(c(C)c1NC(=O)CCCCCCC(=O)O)CCC(C)(CCCC(C)CCCC(C)CCCC(C)C)O2` (centres undefined), the growth was 6.23% (active) in the assay on SR leukemia; 69% with RPMI-8226 leukemia; 69.1% in the assay on OVCAR-8 ovarian; 121% in the assay with OVCAR-5 ovarian; 58.5% in the assay with OVCAR-4 ovarian; 99.3% in the assay with SK-OV-3 ovarian. For the same molecule, the growth in the assay with IGROV1 ovarian was 89.8%; in the assay on OVCAR-3 ovarian, 65.5%; in the assay on HS 578T breast it was 101%; with NCI/ADR-RES ovarian, 77.3%; in the assay on T-47D breast, 89.7%; in the assay on BT-549 breast it was 60.3%. For the same molecule, the growth in the assay with MDA-MB-435 melanoma was 95%; with SW-620 colon, 80.4%; with MCF7 breast, 43.5%; with HCT-116 colon, 22.7%; in the assay on HCC-2998 colon, 98.2%; with KM12 colon it was 30.7%.
